25 targets from the supplement of paper PMC10849652 can be followed below.

Of roughly 8,800 targets only a part is listed; those with a hit were picked by preference. About 0.5% of all pairs of compound and target were hits. A number with no mark means an inactive call.

Test in all cases: log2 fold change, soluble protein after heating vs DMSO (PISA); higher = thermal stabilisation; K562 lysate, 10 uM; active = over 0.2 and 3.5 SD of the protein, either way, in both replicates (recomputed)
Compound in experiment [1]: C1=CC=C(C=C1)[C@H](COC2=CC3=C(C=C2)NC(=O)N3)NC(=O)C4=CC=CN(C4=O)CC5=CC(=C(C=C5)F)F
Summed up: (§1)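 Following dounce homogenisation of K562 pellets in PBS pH 7.4 with 1 mM MgCl2, crude extract at 1 mg/mL protein was incubated for 30 min with 10 μM compound. Aliquots were then heated for 3 min over 48°C-58°C and pooled, NP-40 was added to 0.5% at 4°C, and soluble protein was recovered as the supernatant at 21,000xg for 90 min. Channel-sum-equalised TMTpro 16plex LC-MS/MS quantified this protein. Each value, from duplicates, is a log-two fold change in thermal stability relative to solvent controls.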

Compound in experiment [2]: CC1=C(SC2=C1C(=N[C@H](C3=NN=C(N32)C)CC(=O)N)C4=CC=C(C=C4)Cl)C
Summed up: as §1

Compound in experiment [3]: CC1=C2C(=CC=C1)N=C(N(C2=O)C3=CC=CC=C3C)CN4C=NC5=C(N=CN=C54)N
In outline:
as §1

Compound in experiment [4]: Cc1sc2c(c1C)C(c1ccc(Cl)cc1)=N[C@@H](CC(=O)OC(C)(C)C)c1nnc(C)n1-2
In outline:
as §1

Compound in experiment [5]: c1ccc([C@@H]2C[C@H]2NC2CCNCC2)cc1
Summed up:
as §1

Sequence of UniProt O75717 (O75717 whole entry, looked up): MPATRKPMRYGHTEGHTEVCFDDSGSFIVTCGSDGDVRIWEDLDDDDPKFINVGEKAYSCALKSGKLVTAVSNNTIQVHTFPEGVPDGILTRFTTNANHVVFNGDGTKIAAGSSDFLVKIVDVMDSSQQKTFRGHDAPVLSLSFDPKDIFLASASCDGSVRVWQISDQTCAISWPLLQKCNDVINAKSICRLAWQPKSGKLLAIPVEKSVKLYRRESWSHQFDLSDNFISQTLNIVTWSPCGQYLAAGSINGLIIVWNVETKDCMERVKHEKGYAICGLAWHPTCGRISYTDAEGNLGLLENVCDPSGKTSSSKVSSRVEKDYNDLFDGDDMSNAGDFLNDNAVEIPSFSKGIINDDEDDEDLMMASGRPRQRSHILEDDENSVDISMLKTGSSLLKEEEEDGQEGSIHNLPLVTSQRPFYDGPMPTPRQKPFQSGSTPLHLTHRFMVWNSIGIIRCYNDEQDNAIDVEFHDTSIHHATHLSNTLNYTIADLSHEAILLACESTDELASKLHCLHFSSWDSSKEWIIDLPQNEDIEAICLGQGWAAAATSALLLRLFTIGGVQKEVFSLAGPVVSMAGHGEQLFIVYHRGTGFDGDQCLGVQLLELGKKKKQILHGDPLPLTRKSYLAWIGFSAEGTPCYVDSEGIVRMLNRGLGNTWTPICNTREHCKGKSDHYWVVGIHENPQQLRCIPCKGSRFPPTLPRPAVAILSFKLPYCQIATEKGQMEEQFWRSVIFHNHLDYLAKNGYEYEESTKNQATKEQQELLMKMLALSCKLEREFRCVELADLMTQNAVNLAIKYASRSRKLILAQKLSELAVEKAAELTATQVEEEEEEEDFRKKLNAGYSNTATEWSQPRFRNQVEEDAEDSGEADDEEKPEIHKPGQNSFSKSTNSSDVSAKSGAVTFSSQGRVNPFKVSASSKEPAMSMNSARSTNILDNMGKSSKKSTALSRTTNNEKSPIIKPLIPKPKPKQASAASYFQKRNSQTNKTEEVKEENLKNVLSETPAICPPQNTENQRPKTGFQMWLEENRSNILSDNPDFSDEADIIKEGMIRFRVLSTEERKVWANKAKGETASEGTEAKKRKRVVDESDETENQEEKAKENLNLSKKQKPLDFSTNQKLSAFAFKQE
Sequence of UniProt P15498 (P15498 whole entry, looked up): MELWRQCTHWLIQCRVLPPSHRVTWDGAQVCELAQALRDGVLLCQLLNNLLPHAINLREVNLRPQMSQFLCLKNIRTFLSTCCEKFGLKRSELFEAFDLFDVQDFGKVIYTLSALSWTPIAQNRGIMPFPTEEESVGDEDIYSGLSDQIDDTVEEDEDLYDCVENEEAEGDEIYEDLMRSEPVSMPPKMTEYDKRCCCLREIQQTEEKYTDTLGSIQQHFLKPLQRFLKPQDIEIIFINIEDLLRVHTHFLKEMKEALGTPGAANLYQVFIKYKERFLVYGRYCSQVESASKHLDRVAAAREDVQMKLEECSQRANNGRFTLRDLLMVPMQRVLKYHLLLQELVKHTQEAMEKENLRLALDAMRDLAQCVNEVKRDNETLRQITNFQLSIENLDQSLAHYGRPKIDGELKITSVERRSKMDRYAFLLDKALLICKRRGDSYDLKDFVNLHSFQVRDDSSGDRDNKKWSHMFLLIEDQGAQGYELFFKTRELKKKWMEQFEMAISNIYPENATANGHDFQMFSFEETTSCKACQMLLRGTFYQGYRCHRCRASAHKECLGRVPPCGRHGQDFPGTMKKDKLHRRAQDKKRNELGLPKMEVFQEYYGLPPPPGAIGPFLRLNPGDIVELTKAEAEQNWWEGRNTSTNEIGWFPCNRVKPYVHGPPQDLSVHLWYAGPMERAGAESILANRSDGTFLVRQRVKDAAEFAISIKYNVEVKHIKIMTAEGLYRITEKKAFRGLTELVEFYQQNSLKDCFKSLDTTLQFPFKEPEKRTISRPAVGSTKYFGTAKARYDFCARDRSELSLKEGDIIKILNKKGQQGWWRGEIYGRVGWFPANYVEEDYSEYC
Sequence of UniProt Q9H3U1 (Q9H3U1 whole entry, looked up): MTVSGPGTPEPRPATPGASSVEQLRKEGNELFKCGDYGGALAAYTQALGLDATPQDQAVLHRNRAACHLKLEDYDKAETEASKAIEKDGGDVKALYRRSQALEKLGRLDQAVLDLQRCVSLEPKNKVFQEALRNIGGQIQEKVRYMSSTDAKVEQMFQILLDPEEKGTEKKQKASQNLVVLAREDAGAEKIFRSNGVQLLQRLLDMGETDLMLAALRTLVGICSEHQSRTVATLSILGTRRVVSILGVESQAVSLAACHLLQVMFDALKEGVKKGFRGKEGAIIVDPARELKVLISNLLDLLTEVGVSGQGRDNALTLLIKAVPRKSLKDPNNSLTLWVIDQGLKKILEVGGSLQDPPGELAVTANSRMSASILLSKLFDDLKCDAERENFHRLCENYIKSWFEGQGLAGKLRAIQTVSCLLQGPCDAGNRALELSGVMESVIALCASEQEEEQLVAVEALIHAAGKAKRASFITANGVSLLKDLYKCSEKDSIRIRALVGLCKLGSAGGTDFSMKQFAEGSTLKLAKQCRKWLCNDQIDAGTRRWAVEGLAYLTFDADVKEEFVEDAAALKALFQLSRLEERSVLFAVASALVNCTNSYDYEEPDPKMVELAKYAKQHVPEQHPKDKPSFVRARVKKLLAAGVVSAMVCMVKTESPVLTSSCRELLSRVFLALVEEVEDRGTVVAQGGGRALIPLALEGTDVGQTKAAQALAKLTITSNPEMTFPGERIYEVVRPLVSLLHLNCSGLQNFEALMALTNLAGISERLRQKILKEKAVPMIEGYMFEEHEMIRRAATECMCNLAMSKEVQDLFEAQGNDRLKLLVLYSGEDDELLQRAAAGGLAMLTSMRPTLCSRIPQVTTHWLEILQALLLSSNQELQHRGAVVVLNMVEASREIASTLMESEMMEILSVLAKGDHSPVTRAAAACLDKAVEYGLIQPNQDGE
Sequence of UniProt A8MPS7 (A8MPS7 whole entry, looked up): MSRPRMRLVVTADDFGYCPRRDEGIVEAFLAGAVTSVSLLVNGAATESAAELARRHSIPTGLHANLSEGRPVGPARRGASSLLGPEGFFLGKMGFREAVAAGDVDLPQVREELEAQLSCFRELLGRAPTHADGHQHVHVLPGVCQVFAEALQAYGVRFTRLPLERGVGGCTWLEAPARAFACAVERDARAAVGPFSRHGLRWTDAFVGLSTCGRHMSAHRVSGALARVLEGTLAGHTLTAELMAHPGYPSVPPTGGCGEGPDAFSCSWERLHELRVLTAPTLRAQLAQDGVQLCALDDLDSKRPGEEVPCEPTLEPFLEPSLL
Sequence of UniProt Q7Z3J2 (Q7Z3J2 whole entry, looked up): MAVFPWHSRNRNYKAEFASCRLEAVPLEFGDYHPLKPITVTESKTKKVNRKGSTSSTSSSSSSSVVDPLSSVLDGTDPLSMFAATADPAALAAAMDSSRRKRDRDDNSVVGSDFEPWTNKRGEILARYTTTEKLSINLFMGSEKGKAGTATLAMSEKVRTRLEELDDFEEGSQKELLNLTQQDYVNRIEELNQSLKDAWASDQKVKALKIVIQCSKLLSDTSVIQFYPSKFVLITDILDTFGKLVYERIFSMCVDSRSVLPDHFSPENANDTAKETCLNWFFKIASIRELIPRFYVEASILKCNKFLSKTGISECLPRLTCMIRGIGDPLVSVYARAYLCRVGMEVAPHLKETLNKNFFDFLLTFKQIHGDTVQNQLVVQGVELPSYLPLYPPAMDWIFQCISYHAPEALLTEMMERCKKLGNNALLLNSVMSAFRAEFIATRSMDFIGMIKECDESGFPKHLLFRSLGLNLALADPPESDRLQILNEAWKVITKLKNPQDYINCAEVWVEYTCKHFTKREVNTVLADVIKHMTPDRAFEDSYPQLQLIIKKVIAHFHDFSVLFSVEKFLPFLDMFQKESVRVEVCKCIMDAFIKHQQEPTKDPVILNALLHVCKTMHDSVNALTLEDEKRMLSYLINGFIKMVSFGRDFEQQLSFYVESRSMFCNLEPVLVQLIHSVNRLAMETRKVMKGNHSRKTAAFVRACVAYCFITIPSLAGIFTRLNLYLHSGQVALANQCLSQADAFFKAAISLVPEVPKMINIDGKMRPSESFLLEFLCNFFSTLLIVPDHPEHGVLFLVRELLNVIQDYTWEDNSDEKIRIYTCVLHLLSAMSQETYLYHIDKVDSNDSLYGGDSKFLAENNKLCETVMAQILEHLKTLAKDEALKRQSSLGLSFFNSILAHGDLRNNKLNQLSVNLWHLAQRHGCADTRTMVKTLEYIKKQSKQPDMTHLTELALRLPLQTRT
Sequence of UniProt Q9Y6I4 (Q9Y6I4 whole entry, looked up): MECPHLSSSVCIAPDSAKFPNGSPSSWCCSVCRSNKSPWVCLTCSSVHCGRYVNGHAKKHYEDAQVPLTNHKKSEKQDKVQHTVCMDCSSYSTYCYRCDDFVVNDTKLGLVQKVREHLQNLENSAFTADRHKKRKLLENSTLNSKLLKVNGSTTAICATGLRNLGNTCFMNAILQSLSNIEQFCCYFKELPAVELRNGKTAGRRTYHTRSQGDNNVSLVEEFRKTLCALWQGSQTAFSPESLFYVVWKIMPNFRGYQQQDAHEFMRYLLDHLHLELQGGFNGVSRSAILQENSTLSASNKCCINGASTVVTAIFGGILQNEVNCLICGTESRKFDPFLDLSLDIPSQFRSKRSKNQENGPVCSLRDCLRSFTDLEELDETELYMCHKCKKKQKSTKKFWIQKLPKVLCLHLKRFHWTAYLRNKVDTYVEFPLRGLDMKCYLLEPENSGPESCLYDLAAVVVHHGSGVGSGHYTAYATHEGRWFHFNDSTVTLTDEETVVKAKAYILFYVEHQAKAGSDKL
Sequence of UniProt Q9BRT2 (Q9BRT2 whole entry, looked up): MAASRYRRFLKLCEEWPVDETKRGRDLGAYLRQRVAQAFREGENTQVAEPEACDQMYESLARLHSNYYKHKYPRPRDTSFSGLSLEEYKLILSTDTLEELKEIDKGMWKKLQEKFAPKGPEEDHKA

Take VAV3 isoform 4 (UniProt Q9UKW4): the log2 fold change was 0.089 in experiment [1]; -0.012 in experiment [2]; 0.096 in experiment [3]; 0.001 in experiment [4]; -0.391 in experiment [5].
Turning to WDR20 isoform 7 (UniProt Q8TBZ3), the log2 fold change in experiment [1] is -0.037; in experiment [2], -0.002; in experiment [3], 0.035; in experiment [4] it was -0.176; in experiment [5], -0.124.
For UNC45A (UniProt Q9H3U1), in that order: -0.036, -0.011, 0.036, 0.004 and 0.039.
For YDJC (UniProt A8MPS7), the log2 fold change in experiment [1] is 0.001; in experiment [2], -0.012; in experiment [3], -0.003; in experiment [4], 0.012; in experiment [5], 0.018.
As to URGCP (UniProt Q8TCY9), the log2 fold change in experiment [1] was 0.003; in experiment [2], 0.036; in experiment [3], 0.044; in experiment [4] it was 0.047.
With WDR24 (UniProt Q96S15), the log2 fold change in experiment [1] is -0.066; in experiment [2], -0.475 (active); in experiment [3] it was -0.093; in experiment [4], 0.002; in experiment [5], -0.024.
In the same order, the values of WDR36 (UniProt Q8NI36) are 0.006, 0.001, 0.06, 0.025 and 0.035.
In the same order, the values of WDR41 (UniProt Q9HAD4) are 0.043, 0.013, 0.02, -0.047 and -0.012.
In the same order, the values of VRK1 (UniProt Q99986) are -0.002, 0.017, 0.023, -0.005 and 0.034.
Regarding ZC3HC1 (UniProt Q86WB0), the log2 fold change in experiment [1] was 0.002; in experiment [2], 0.045; in experiment [3] it was 0.006; in experiment [4], 0.019; in experiment [5] it was 0.061.
In the same order, the values of ZDHHC18 (UniProt Q9NUE0) are 0.103, 0.115, 0.075, -0.072 and 0.043.
For VPS16 (UniProt Q9H269), in that order: -0.035, -0.009, 0.041, 0.011 and 0.005.
For the target VAV1 (UniProt P15498), the log2 fold change in experiment [1] is -0.025; in experiment [2], 0.001; in experiment [3], -0.011; in experiment [4], -0.017; in experiment [5] it was -0.068.
For VPS35L (UniProt Q7Z3J2), in that order: 0.013, 0.004, 0.044, -0.032 and 0.013.
For ULK3 isoform 4 (UniProt Q6PHR2), in that order: -0.015, 0.043, -0.117, -0.026 and 0.125.
In the same order, the values of WDHD1 (UniProt O75717) are 0.018, -0.011, -0.017, 0.011 and 0.067.
VCPIP1 (UniProt Q96JH7): the log2 fold change was -0.025 in experiment [1]; -0.008 in experiment [2]; 0.002 in experiment [3]; -0.052 in experiment [4]; -0.002 in experiment [5].
In the same order, the values of USP3 (UniProt Q9Y6I4) are 0.026, 0.006, -0.056, -0.044 and 0.073.
YTHDF3 (UniProt Q7Z739): the log2 fold change is -0.111 in experiment [1]; 0.021 in experiment [2]; 0.063 in experiment [3]; -0.01 in experiment [4]; -0.018 in experiment [5].
On to ZFYVE19 isoform 3 (UniProt Q96K21), for which the figures for the log2 fold change in experiment [1] and in experiment [2] were 0.062 and -0.075, respectively.
On to UNKL (UniProt E9PDK2), for which the log2 fold change is -0.025 in experiment [1], 0.09 in experiment [2], 0.249 in experiment [3] and 0.022 in experiment [4].
For WEE1 (UniProt P30291), in that order: -0.002, -0.099, -0.047 and 0.03.
In the case of ZSWIM8 isoform 4 (UniProt A7E2V4), the log2 fold change in experiment [1] was 0.076; in experiment [2] it was -0.038; in experiment [3], 0.071; in experiment [4], 0.013; in experiment [5], 0.03.
For ZNF598 isoform 3 (UniProt Q86UK7), in that order: -0.037, -0.014, 0.006, 0.034 and 0.025.
For UQCC2 (UniProt Q9BRT2), in that order: 0.008, 0.019, -0.056, -0.057 and 0.095.
